Outcome and AC50 data for 40 compounds are collected here from PubChem BioAssay (EPA / NIEHS).

Molecules are shown by their SMILES. The source made the active and inactive calls. Rule for the calls: active = hit-call score of the fitted dose curve at least 0.9, where 1 is the maximum; inactive = score below 0.9.

The nature of the assay: APR_HepG2_p53Act_72hr: Apredica 72-hour HepG2 Assay for p53 Activation (AID 2282923).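 Note: average cellular p53 protein immunofluorescence intensity in HepG2 cells.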 Conditions: high-content imaging, actives raise or lower the signal. On the procedure:
APR_HepG2_72hr is a cell-based, multiplexed-readout assay that uses HepG2, a human liver cell line, with measurements taken at 72 hours after chemical dosing in a 384-well plate.APR_HepG2_p53Act_72hr is one of 10 assay component(s) measured or calculated from the APR_HepG2_72hr assay. It is designed to make measurements of dna content, a form of viability reporter, as detected with fluorescence intensity signals by HCS Fluorescent Imaging technology.Data from the assay component APR_HepG2_p53Act_72hr was analyzed into 1 assay endpoint. This assay endpoint, APR_HepG2_p53Act_72hr, was analyzed with bidirectional fitting relative to DMSO as the negative control and baseline of activity. Using a type of viability reporter, measures of protein for gain or loss-of-signal activity can be used to understand the signaling at the pathway-level as they relate to the gene TP53. Furthermore, this assay endpoint can be referred to as a primary readout, because this assay has produced multiple assay endpoints where this one serves a signaling function. To generalize the intended target to other relatable targets, this assay endpoint is annotated to the dna binding intended target family, where the subfamily is tumor suppressor.
Cells were treated with dimethyl sulfoxide (DMSO) as a solvent control at a final concentration of 0.5% v/v or with compounds in DMSO with a resulting final DMSO concentration of 0.5% v/v. Compound treatment was done at concentrations of 0.39, 0.78, 1.56, 3.12, 6.24, 12.5, 25, 50, 100, and 200 uM in duplicate on each plate. Cells were treated with compounds for 1, 24, or 72 hr. Carbonyl […] m-chloro-phenylhydrazone (CCCP) and taxol were used as positive controls for mitochondrial function and cytoskeletal stability, respectively; DMSO served as the negative control for this experiment. Cells were fixed by the direct addition of 50 uL formaldehyde in Hank's Balanced Salt Solution (HBSS) to a final concentration of 3.7%. After incubation in the fixation medium for 30 min at room temperature (293-298 K), cells were rinsed twice with HBSS and treated with cell permeabilization buffer (16 uL of 0.5% Triton X-100) for 10 min at room temperature (293-298 K) before labeling. For mitochondrial membrane potential and mitochondrial measurements, pre-fixed cells were incubated with 50 uL of MitoTracker Red CMXRos (Invitrogen) at a concentration of 250 nM for 30 min before fixation. In the remaining cases, post-fixed cells were labeled by incubation with a multiplexed mixture of primary antibodies in HBSS for 60 min at room temperature (293-298 K) to detect immunoreactivity of c-Jun (1:500), phospho-histone H3 (1:100), phospho-histone H2A.x (1:200), p53 (1:400), alpha-tubulin (1:200) and Hoechst 33342 (2 ug/mL). Cells were labeled for multiplexed imaging on two separate plates: a) Hoechst 33342, MitoTracker Red, phospho-histone H3, and alpha-tubulin, and b) Hoechst 33342, phospho-histone H2A.x, and c-Jun. A final rinse with HBSS (50 uL) was performed before analysis. The primary and secondary antibodies for the proteins were phospho-histone H3 (rabbit anti-phospho-histone H3 and FITC-donkey anti-rabbit IgG), phospho-histone H2A.x (mouse anti-phospho-histone H2A.x and FITC-donkey anti-mouse IgG), c-Jun (rabbit anti-phospho-c-Jun and Cy3-donkey anti-rabbit IgG), p53 (sheep anti-p53 and Cy5-donkey anti-sheep IgG), alpha-tubulin (mouse anti-alpha-tubulin and Cy5-donkey anti-mouse IgG). These antibodies are available as the CellCiphr HepG2 assay kit (Millipore).Digital images of each well were captured using a Cellomics ArrayScan VTI (Thermo Scientific Cellomics) (0.8 NA objective, 0.63x optical coupler, and XF-93 filter set) at 20x magnification. The images were acquired using the autofocus feature of the ArrayScan instrument, which entails the following steps. First, the camera focuses on channel 1 (Hoechst 33342), where nuclei are identified. Second, a Z offset of 1 um is used for capturing mitochondria (MitoTracker Red). […]
For the compound `COc1cc(C(=O)NC2CCN(C)CC2)ccc1Nc1ncc2c(n1)N(C1CCCC1)CC(F)(F)C(=O)N2C`, the compound was classed as inactive. Still for that read-out and setting: the result for `Cc1ccc(C(C)C)cc1` reads “inactive”; that for `CCCC(=O)OCCC(C)C`, “inactive”. Still for that read-out and setting: as for `CCCCCCCCCCCO`, the entry is “inactive”; as for `Cc1cccc2ccccc12`, “inactive”. Turning to `O=c1c(-c2ccc(O)cc2)coc2cc(O)cc(O)c12`, the AC50 was 72.9 µM (active).

In the case of `CO[C@H]1/C=C/O[C@@]2(C)Oc3c(C)c(O)c4c(O)c(c(/C=N/N5CCN(C)CC5)c(O)c4c3C2=O)NC(=O)/C(C)=C\C=C\[C@H](C)[C@H](O)[C@@H](C)[C@@H](O)[C@@H](C)[C@H](OC(C)=O)[C@@H]1C`, the result was inactive. On to `O=C(Nc1ccc(Cl)cc1)Nc1ccc(Cl)c(Cl)c1`, for which the concentration at half-maximal activity (AC50) was 5.61 µM (active). Consider `NC(=O)c1nc(-c2cccc(-c3cc(F)ccc3OCC(F)(F)C(F)(F)F)c2)n[nH]1`, for which the compound was called inactive. Turning to `CC(C)(O)c1ccc(CNC(=O)c2cccnc2Oc2ccc3nonc3c2)cc1`, the compound was classed as inactive.

`COc1cccc([C@H](O)C2CCN(CCc3ccc(F)cc3)CC2)c1OC`: the call was inactive. Still for that read-out and setting: as for `CCCCCCCCOc1ccc(C(=O)c2ccccc2)c(O)c1`, the entry is “inactive”; as for `O=c1ccc2ccccc2o1`, “inactive”.

On to `CCOC(=O)O[C@H](C)OC(=O)c1ccc2c(c1)cc(C(=O)NC1CCN(C(C)C)CC1)n2Cc1cc(-c2ccc(Cl)s2)on1`, for which the outcome was inactive.

For `CC(C)(C)c1csc(-c2cc3cc(OCc4ccccc4CC(=O)O)ccc3o2)n1`, the outcome was inactive. Still for that read-out and setting: the result for `CC[C@H](NC(=O)c1cc(F)ccc1NS(=O)(=O)c1cccc2cccnc12)c1ccccc1` reads “inactive”. Same read-out and setting: the result for `CN1C(=O)CC[C@H]1c1cccnc1` reads “inactive”. In the case of `NCc1cccc(C2CCN(C(=O)c3ccc(C#Cc4ccccc4F)o3)CC2)c1`, the half-maximal activity concentration (AC50) is 11.4 µM (active). As to `CCN(CC)C(=O)c1cc(S(=O)(=O)Cc2ccccc2)c(N2CCC(c3ccccc3)CC2)cc1N(CC)CCN(C)C`, the call was inactive. Same read-out and setting: as for `CCCCCCCCN(C)CCCCCCCC`, the entry is “inactive”; as for `Clc1cc(Cl)c2c(c1)N=C1CCCCCN1C2`, “inactive”; as for `CCO[Si](CCCNC(N)=O)(OCC)OCC`, “inactive”. On the same count and under the same terms, the result for `CC1(C)NC(=O)N(c2ccc([N+](=O)[O-])c(C(F)(F)F)c2)C1=O` reads “inactive”; that for `OCCO`, “inactive”; that for `CCN(Cc1cccc(S(=O)(=O)O)c1)c1ccc(C(=C2C=CC(=[N+](CC)Cc3cccc(S(=O)(=O)O)c3)C=C2)c2ccccc2S(=O)(=O)[O-])cc1`, “inactive”. On to `c1ccc2ccccc2c1`, for which the AC50 is 0.0391 µM (active). As to `Oc1ccccc1`, the result was inactive. `CCCCCCCC[Si](OCC)(OCC)OCC`: the AC50 was 19.8 µM (active). As to `CCCCCCCCCC(=O)O`, the compound was called inactive. On to `Cc1ccc2oc(CN(Cc3ccccc3)C(=O)Nc3c(F)cc(F)cc3F)c(-c3ccc(Cl)cc3)c2c1`, for which the compound was classed as inactive. As to `CCCCCCCCOC(=O)c1cc(O)c(O)c(O)c1`, the AC50 is 4.98 µM (active).

Regarding `Clc1ccccc1C(c1ccccc1)(c1ccccc1)n1ccnc1`, the AC50 was 29.8 µM (active). As for `CC(O)CC(C)(C)O` (stereo not given), the result was inactive.

In the case of `CN(C)c1ccc(C(=C2C=CC(=[N+](C)C)C=C2)c2ccc(N(C)C)cc2)cc1`, the AC50 was 19.9 µM (active). On to `C[C@]12CC[C@@H]3c4ccc(O)cc4CC[C@H]3[C@@H]1CC[C@H]2O`, for which the outcome was inactive. For the compound `O=C1O[C@H]([C@@H](O)CO)C(O)=C1O`, the half-maximal activity concentration (AC50) was 10.5 µM (active). For the compound `Oc1ccc2ccccc2c1`, the result was inactive. `CCCCOC(=O)CC(CC(=O)OCCCC)(OC(C)=O)C(=O)OCCCC`: the concentration at half-maximal activity (AC50) was 57.9 µM (active). Same read-out and setting: as for `CN(C[C@@H](CC[N+]12CCC(C3CCCCC3)(CC1)CC2)c1ccc(Cl)c(Cl)c1)C(=O)c1cc(C(F)(F)F)cc(C(F)(F)F)c1`, the figure is 26.7 µM (active). Consider `O=C(O)Cn1c(=O)n(Cc2ccc(Br)cc2F)c(=O)c2ccc(Cl)cc21`, for which the call was inactive.
